M1 ag parental – counter-screen for M1 agonists: effect in parental CHO-K1 cells; 360,000 tested, 0.48% active; activation, % at 3 µM; Fluo-8 calcium fluorescence; scaled to maximal ATP response, vehicle zero; in the data active = activation above about 15%;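 also: untransfected CHO-K1 host cells lacking M1 receptor as counterscreen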
CHRM1 PAM – human CHRM1 positive allosteric modulation | P11229 | CHO-K1 hM1, Fluo-8 calcium fluorescence, ACh EC20; 0% = ACh EC20, 100% = maximal ACh | activation, % at 3 µM | AID 588819 | 360,000 tested, 0.088% active; in the data active = activation above about 19%, passing the limit was not always enough
Target sequence (P11229 whole entry, looked up): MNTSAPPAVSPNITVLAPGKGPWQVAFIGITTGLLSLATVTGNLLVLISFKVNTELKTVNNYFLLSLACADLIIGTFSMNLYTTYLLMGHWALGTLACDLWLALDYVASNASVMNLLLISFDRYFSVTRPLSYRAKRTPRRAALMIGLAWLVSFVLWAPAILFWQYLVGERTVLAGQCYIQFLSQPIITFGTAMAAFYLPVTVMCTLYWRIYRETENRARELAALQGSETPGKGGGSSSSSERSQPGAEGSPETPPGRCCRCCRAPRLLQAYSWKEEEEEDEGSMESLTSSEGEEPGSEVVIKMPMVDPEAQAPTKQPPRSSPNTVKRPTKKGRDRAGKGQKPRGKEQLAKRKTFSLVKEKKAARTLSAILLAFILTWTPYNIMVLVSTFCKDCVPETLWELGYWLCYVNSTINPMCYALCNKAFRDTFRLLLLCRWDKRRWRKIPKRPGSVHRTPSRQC
CHO-K1 Ca antag – M1 antagonist counterscreen hit in parental CHO-K1 cells. ATP-induced calcium, Fluo-8 fluorescence. inhibition, % at 3 µM. 360,000 tested, 0.6% active. AID 602250;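 active = inhibition above a per-plate cutoff, the plate's mean sample inhibition plus 3 SD, cut at about 24% in these data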;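 also: 0% = DMSO plus EC80 ATP and 100% = DMSO alone without ATP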
M1 ag – activates human CHRM1 receptor | 360,000 tested, 0.33% active | CHO-K1 hM1, Fluo-8 calcium fluorescence, agonist mode; 0% DMSO, 100% acetylcholine EC100 | activation, % at 3 µM;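 active = activation above the run's mean compound activation plus 3 SD, cut at about 16% in these data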;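 also: peak over basal fluorescence ratio within a 140 s kinetic read after compound addition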
CHO-K1 Ca PAM – counter-screen for M1 PAMs: effect in parental CHO-K1 cells | ATP EC20, Fluo-8 calcium fluorescence; 0% at ATP EC20, 100% at ATP max | activation, % at 3 µM | 360,000 tested, 0.02% active | AID 602247;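 active = activation above the run cutoff, the mean activation of all test compounds plus 3 SD, cut at about 40% in these data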;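 also: peak over basal fluorescence ratio in a 140 s read after ATP addition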
CHRM1 antagonist – blocks human M1 muscarinic receptor; P11229; CHO-K1 hM1, Fluo-8 calcium fluorescence, ACh EC80 antagonist; inhibition, % at 3 µM; 360,000 tested, 1.3% active; AID 588852;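 active = percent inhibition above its own plate's cutoff, namely the mean of that plate's compound wells plus 3 SD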;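 also: peak over basal fluorescence ratio during 140 s after agonist addition; 0% = ACh EC80 plus DMSO and 100% = DMSO alone without agonist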
An asterisk follows results filed as active; . = not tested or not shown; ! = not active in a repeat. In the library only some 2.3% were active in any assay of this set; here they are far more common.

SMILES | M1 ag parental | CHRM1 PAM | CHO-K1 Ca antag | M1 ag | CHO-K1 Ca PAM | CHRM1 antagonist
Cc1c(P(=S)(c2ccccc2)c2ccccc2)[n+]2ccccc2n1C/C=C/c1ccccc1 | 0.9 | -30.8 | -10.0 | -8.5 | 19.5 | 56.5*
Cc1c(C(=O)NCc2ccc(C(C)C)cc2)sc(=O)n1Cc1ccc(S(=O)(=O)N(C)C)cc1 | 7.5 | -21.1 | 9.5 | 0.2 | -1.4 | 33.9*
CCN(CC)C(=O)c1ccc2nc([C@H]3C[C@H](O)[C@@H](CO)O3)[nH]c2c1 | 0.3 | 11.1 | -4.6 | -2.2 | 18.6 | -17.9
Nc1cccnc1Oc1ccc(F)cc1 | 3.8 | -6.7 | -9.6 | -2.1 | 7.8 | 3.4
COc1ccc(-n2nnnc2C(c2ccccc2)N2CCN(C/C=C/c3ccccc3)CC2)cc1 (stereo not drawn) | -0.6 | -26.2 | -15.7 | -8.7 | -1.5 | 67.9*
CCN(CC)CC(C)(C)C(=O)/C=C/c1ccc(/C=C/C(=O)C(C)(C)CN(CC)CC)cc1 | 0.1 | -8.9 | 24.6* | -8.2 | -9.1 | 15.4
Cc1cc(/C=C(/C#N)c2cccc(F)c2)c(C)n1-c1cccnc1 | 2.5 | -35.1 | -15.8 | -13.3 | -4.2 | 33.6*
COc1ccc(Cl)cc1Nc1cc(C)nc2nc(C)nn12 | 0.6 | 16.9 | -2.8 | -0.2 | 9.8 | -3.8
COc1cccc(S(=O)(=O)NCc2ccc(C(=O)Nc3ccc(Cl)c(Cl)c3)cc2)c1 | 1.1 | -5.6 | 10.9 | -2.5 | -7.5 | 10.0
COc1ccc(C2/C=C\CN(C(=O)CC(C)(C)C)CC(=O)N2Cc2ccc(F)cc2)cc1 (stereo not drawn) | 0.1 | 1.1 | -12.0 | -2.5 | 16.8 | 6.5
CC1CCN(S(=O)(=O)N2CCC(C(=O)NC(C)c3ccccc3)CC2)CC1 (stereo not drawn) | 4.6 | -5.7 | -6.0 | 1.9 | 7.5 | 0.7
O=C(NCCc1ccccc1)/C(=C\c1ccc([N+](=O)[O-])cc1)NC(=O)c1ccco1 | 2.6 | 2.4 | -6.4 | -2.7 | -9.2 | 6.4
COc1ccc(NS(=O)(=O)c2ccc(N3CCOCC3)c(N)c2)cc1 | 13.0 | -14.4 | 13.2 | 5.9 | -7.1 | 30.9*
NC(Cc1ccc(Cl)cc1)c1csc(Nc2ccc(C(F)(F)F)cn2)n1 (stereo not drawn) | 0.3 | -0.3 | 1.5 | 5.4 | -1.3 | 1.6
CC[C@H](C)C(C(=O)N1CCN(C(=O)OC(C)(C)C)CC1)n1cc(C(CC(C)C)NC(=O)OC(C)(C)C)nn1 (stereo partly drawn) | 0.7 | 6.9 | 1.0 | -2.1 | 4.0 | 0.0
CC(C)(C)c1ccc(S(=O)(=O)N2CCC(O)(c3ccc(Cl)cc3)CC2)cc1 | 4.7 | -24.9 | -0.9 | -3.6 | 5.4 | 70.9*
Cc1ccc2c(c1)c1c(n2CC(O)CN2CCCCC2C)CCCC1 (stereo not drawn) | 1.2 | -24.2 | -5.0 | -7.2 | 15.8 | 41.7*
COc1ccc(/C=N/n2nnnc2N)c(OC)c1 | -0.2 | -7.6 | 7.7 | -7.9 | 2.0 | 38.3*
COC(=O)CN1C(=O)CSc2ccc(S(=O)(=O)N3CCC(C)CC3)cc21 | -0.1 | 4.6 | 6.4 | -4.8 | 13.8 | -8.4
CN1CCN(c2ccc(C(F)(F)F)cc2NC(=O)Nc2ccccc2)CC1 | 21.0* | 0.3 | 17.1 | -1.1 | 6.3 | 6.4
O=C(CC(c1ccc(F)cc1)c1ccco1)N1CCOCC1 (stereo not drawn) | 0.6 | 28.0* | -10.8 | -3.0 | -1.7 | 13.3
CN(Cc1ccc(OC(F)F)cc1)C(=O)c1cccc(S(=O)(=O)N2CCN(Cc3ccccc3)CC2)c1 | 11.1 | -14.4 | 12.4 | -3.2 | -7.1 | 32.6*
Cc1c(C(=O)NCc2cccc([N+](=O)[O-])c2)sc(=O)n1Cc1ccccc1F | 4.8 | -32.9 | 0.5 | -9.2 | 19.1 | 66.8*
Cc1c(C(=O)NCc2ccc(C(F)(F)F)cc2)sc(=O)n1Cc1cccc(F)c1 | 22.7* | -3.2 | 16.3 | 37.1* | 14.1 | 39.2*
NC(COCc1ccccc1)c1csc(Nc2ccc(C(=O)NCCO)cc2)n1 (stereo not drawn) | 0.2 | 12.7 | 15.1 | -0.6 | 8.6 | -8.3
CCN(CC)S(=O)(=O)c1cccc(NC(=O)COC(=O)c2[nH]c(C)c(C(C)=O)c2C)c1 | 8.2 | -16.0 | 7.8 | 4.0 | 6.7 | 30.9*
CCSc1nnc(NC(=O)c2ccc(Br)s2)s1 | 0.8 | -2.5 | -5.8 | -3.2 | 7.1 | 6.5
